Test results from article PMC4336329 (PLoS ONE, 2015).
About 14,000 (4.5%) of roughly 310,000 compounds showed an effect of 50% or more. The effect is printed as a negative number. The sample as a whole holds a higher share of strong results than the screen did.

Molecular target: human ether-à-go-go-related gene (hERG) potassium channel (human, UniProt Q12809)
Assay: primary screen, population patch clamp on CHO cells stably expressing hERG; higher = less effect of the substance
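Further: peak tail current of the secondary pulse compared with the same well before compound.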

human ether-à-go-go-related gene (hERG) potassium channel, sequence (Q12809 whole entry, looked up): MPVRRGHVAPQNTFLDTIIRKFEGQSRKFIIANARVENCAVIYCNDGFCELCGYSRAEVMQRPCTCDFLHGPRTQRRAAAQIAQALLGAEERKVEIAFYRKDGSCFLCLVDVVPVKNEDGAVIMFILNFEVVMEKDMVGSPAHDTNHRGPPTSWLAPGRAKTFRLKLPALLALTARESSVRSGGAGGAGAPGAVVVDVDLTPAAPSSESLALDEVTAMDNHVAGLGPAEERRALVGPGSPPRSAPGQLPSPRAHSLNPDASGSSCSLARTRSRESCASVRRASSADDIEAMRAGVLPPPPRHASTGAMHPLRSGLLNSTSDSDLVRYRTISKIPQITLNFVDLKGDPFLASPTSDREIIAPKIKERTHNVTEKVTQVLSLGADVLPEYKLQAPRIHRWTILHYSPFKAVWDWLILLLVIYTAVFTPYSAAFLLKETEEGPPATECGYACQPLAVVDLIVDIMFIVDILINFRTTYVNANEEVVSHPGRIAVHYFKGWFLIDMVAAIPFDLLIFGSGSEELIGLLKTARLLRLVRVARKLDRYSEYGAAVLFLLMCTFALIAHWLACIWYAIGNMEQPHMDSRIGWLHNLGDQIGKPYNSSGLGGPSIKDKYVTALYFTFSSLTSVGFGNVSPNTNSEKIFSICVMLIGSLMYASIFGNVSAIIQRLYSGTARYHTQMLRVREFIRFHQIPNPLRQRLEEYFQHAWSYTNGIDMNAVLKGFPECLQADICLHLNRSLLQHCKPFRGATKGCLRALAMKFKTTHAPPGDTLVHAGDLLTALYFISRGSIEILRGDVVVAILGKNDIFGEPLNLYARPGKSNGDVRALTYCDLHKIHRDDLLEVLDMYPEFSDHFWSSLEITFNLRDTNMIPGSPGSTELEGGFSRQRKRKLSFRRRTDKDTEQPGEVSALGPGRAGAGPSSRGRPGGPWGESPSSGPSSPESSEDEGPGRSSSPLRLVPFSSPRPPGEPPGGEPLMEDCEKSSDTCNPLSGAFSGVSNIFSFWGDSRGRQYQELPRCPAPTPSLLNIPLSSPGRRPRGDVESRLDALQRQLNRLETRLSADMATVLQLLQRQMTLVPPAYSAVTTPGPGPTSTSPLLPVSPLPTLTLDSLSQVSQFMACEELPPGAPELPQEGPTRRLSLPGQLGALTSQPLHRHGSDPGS

| SMILES | hERG current change (%, negative = inhibition) at 10uM [%] |
| --- | --- |
| COCCN(C(=O)CCCC(=O)Nc1ccccn1)C(C(=O)NC1CCCC1)c1ccc(C)cc1 (stereo not shown) | -5.66 |
| O=C(Nc1cccc2ccccc12)/C(=C/c1cccc([N+](=O)[O-])c1)NC(=O)c1cccs1 | -67.7 |
| Cc1onc(-c2ccccc2)c1CNC(=O)C1COc2ccccc2O1 (stereo not shown) | -23 |
| Cc1ccc(C(C)C)c(OCC(=O)Nc2ccc3c(c2)nc(CCN2CCCCC2)n3C)c1 | -75.8 |
| Cc1ccccc1NC(=O)CCN1CCN(C)CC1 | 19.4 |
| Cc1c(C(=O)N(Cc2ccncc2)CC2CCCO2)oc2c(F)cccc12 (stereo not shown) | -27.1 |
| CCN1C(=O)C(CC(=O)Nc2ccc(OC)cc2)N(CCCN2CCN(c3ccc(F)cc3)CC2)C1=S (stereo not shown) | -37.6 |
| OCCC1CN(Cc2cccc(C(F)(F)F)c2)CCN1Cc1ccccc1 (stereo not shown) | -46.2 |
| CCOC(=O)N1CCN(C(=O)C2CCCN(S(=O)(=O)c3ccc(OCC)cc3)C2)CC1 (stereo not shown) | -46.2 |
| CCOc1cc2[nH]c(=O)n(CCCN3CCN(c4ccc(OC)cc4)CC3)c(=O)c2cc1OCC | -67.8 |
| O=C(CCC1CC(=O)Nc2ccccc21)NCc1ccc(F)cc1 (stereo not shown) | -17.6 |
| Cc1cccc(NS(=O)(=O)c2ccc3nc(-c4ccccc4)[nH]c3c2)c1C | 11.8 |
| CSc1ccc(CC(=O)N2CCC(n3nccc3NC(=O)C3CC3)CC2)cc1 | -8.47 |
| COc1cc(/C=C/C(=O)O)cc(OC)c1O | 2.08 |
| CC1=C(C(=O)OCc2ccccc2)C(c2ccc(Cl)cc2Cl)NC(=O)N1CCCCCC(=O)O (stereo not shown) | -16.2 |
| CCCCC(=O)N1CCN(c2nc3ccc(Br)cc3s2)CC1 | -69.4 |
| Cc1ccc(N(C(=O)CNC(=O)c2ccco2)C(C(=O)NC2CCCC2)c2cccnc2)c(C)c1 (stereo not shown) | 10.1 |
| Cc1ccc(-n2c(C)nn(CCOc3ccccc3)c2=O)cc1 | 1.54 |
| Cn1ncc(Cl)c(Oc2ccc(Cl)cc2)c1=O | -17 |
| COc1ccc(C2c3ccc4ccccc4c3Oc3ncn(CCN4CCOCC4)c(=N)c32)cc1OC (stereo not shown) | -53.4 |
| COc1ccccc1C(c1nnnn1C(C)(C)C)N1CCCCCC1 (stereo not shown) | -20.9 |
| CCOc1cc(-c2sc(Nc3ccccc3)n[n+]2-c2ccc(F)cc2)ccc1OC.[Cl-] | 23.6 |
| CCc1cc2c(=O)n(Cc3ccco3)c(SCc3c(C)noc3C)nc2s1 | -5.47 |
| CN(C1CCCC1)C1CCN(C(=O)CNC(=O)/C=C/c2ccccc2)CC1 | -53.8 |
| O=C(NCCc1ccccc1)c1cc(-c2ccccc2)c(N2CCOCC2)s1 | 3.07 |
